Values without a mark were called inactive. Calls come from the whole dose curve; as a rule, active = well fitted inhibition curve with a large enough effect; inconclusive = small, poorly fitted or top-dose-only effect; inactive = no such curve, though single readings can be large or run the other way.
The compounds below were run against Single-stranded DNA cytosine deaminase (Homo sapiens) (UniProt Q9GZX7) (assay: Validation qHTS assay for inhibitors of Activation Induced Cytidine Deaminase (AID): AID signal (AID 1347429)). Conditions: Recombinant AID, FRET ssDNA deamination with UDG, fluorescence; series mostly up to 115 µM; activity change, negative = inhibition: at the top concentration.
Single-stranded DNA cytosine deaminase (Homo sapiens), sequence (Q9GZX7 whole entry, looked up): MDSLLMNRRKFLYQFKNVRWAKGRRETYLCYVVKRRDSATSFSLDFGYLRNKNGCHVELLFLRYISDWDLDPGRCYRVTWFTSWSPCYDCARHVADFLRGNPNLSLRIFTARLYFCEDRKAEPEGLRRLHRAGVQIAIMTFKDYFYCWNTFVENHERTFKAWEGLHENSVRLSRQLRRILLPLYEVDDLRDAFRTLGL
Source text: Assay Provider (PI) Patricia Gearhart Ph.D. National Institute on Aging National Institute of Health (NIH), Bethesda, MD Assay Provider (PI) Rahul Kohli Ph.D. Perelman School of Medicine University of Pennsylvania, Philadelphia, PA Activation-Induced Deaminase (AID) is a cytosine deaminase which converts cytosine into uracil within stretches of ssDNA. The presence of uracil in DNA initiates a cascade of mutagenic DNA repair to introduce point mutations and DNA double strand breaks. Specific targeting of AID to the immunoglobulin heavy chain loci (Igh) promotes mutagenesis in the antibody variable region for somatic hypermutation (SHM) or switch regions leading to class switch recombination (CSR). However, AID also plays a role in accumulating unnecessary mutations across the genome. Mis-targeting of AID results in the initiation of tumor development and leads to greater drug resistance among cancer cells when continually expressed. To identify an AID inhibitor, a small molecule library will be screened in collaboration with NCATS core facility at NIH. To confirm biological function, inhibitors will be examined in an in vitro murine B-cell activation assay and subsequent secondary validation screens. Top molecules will be further screened to identify inhibitory efficacy against a wild type primary splenocytes assay. Using these approaches, we hope to identify a small molecule with great efficacy and low toxicity for use as a molecular probe to further characterize AID's intricacies, or even as a therapeutic. A FRET based analysis of cytosine deamination, was developed to identify potential inhibitors of AID catalytic activity. This screen has two signal output, Read 1 evaluates the AID inhibition response. The second readout (Read 2) evaluates UDG response and is uses as a counterscreen to exclude false positive inhibitors. Inhibition in AID and inactivity in the UDG signal is the desired outcome for this assay.
PROTOCOL TABLE SEQUENCE No. (e.g., 1, 2, 3, etc.); […] (e.g., Cells, Incubation, Reagent, etc.); VALUE; DESCRIPTION 1a; Reagent; 3 uL; [4/3x] […] 250 nM DJC20 / 250 nM DJC23 [Substrate] 5; Time; 4 hr; incubation at room temperature 6; Reagent; 4 uL; [2x] 250 mM NaOH 7; Time; 15 sec; centrifuge at 1000 rpm 8; Time; 30 min; incubation at room temperature 9a; Detection; fluorescence (Read 1: AID); EnVision (PerkinElmer) plate reader, 540 excitation and 590 emission filters 9b; Detection; fluorescence (Read 2: UDG); EnVision (PerkinElmer) plate reader, 560 excitation and 665 emission filters NOTES (numbers refer to sequence above) 1a; Reagents were dispensed in a medium-binding black solid-bottom Greiner plates (789176F) using a BioRptr liquid dispenser. Dispense 3 uL of [4/3x] 1 uM AID (provided by Kohli lab) and [4/3x] 2 U/mL UDG (NEB M0280L) into columns 1, 2, 5 to 48. 1b; Dispense 3 uL of [4/3x] 2 U/mL UDG into column 3. 1c; Dispense 3 uL of [4/3x] 1 uM AID into column 4. 2a; Compound ([…] [uM] (0.64; 3.2; 16; 80; 400; 2,000; 10,000; 20,000) double pin-transferred (Dip Factor = 2) using the Kalypsys (Wako USA) pintool equipped with a 1536 pinhead for a final concentration range of 7.32 nM - 114 uM. 2b; 10 mM Aurintricarboxylic Acid (Sigma A1895) (ATA, 8-point, n = 2, 1:2.5 dilution in column 2) double pin-transferred (Dip Factor = 2) using the Kalypsys (Wako USA) pintool equipped with a 1536 pinhead for a [final] range of 186 nM - 114 uM. 3; Room temperature incubation. 4; Dispense 1 uL of substrate mixture from the Kohli lab [4x] […] DJC20 and [4x] 250 nM DJC23 into columns 1 to 48 . 5; Room temperature incubation. 6; Dispense 4 uL of substrate mixture [2x] 250 mM NaOH into columns 1 to 48. 7; Centrifugation step to remove bubbles. 8; Room temperature incubation 9a; Fluorescence signal (column label AID) was read using the EnVision plate reader. Excitation filter = 540(8) nm, barcode = 311; Emission filter = 590(20) nm, barcode = 217; Mirror = D555, barcode = 405. […]
% is set by controls: 0 for no effect and ±100 for the full control effect.

First: CCC1(O)CC2CN(CCc3c([nH]c4ccccc34)[C@@](C(=O)OC)(c3cc4c(cc3OC)N(C=O)C3[C@]45CCN4CC=C[C@@](CC)([C@@H](OC(C)=O)[C@]3(O)C(=O)OC)[C@H]45)C2)C1 (stereo not given in full)
Second: COc1ccc(C(=O)NCc2cccnc2)cc1C(=O)NCc1cccnc1
The “activity change, negative = inhibition” value of the first is higher: 17% for the first, 9.68% for the second.

Compared with C/C(=C\c1ccc(C(=O)O)cc1)c1ccc2c(c1)C(C)(C)CCC2(C)C, O=C(O)/C(=C/c1c(C(=O)O)[nH]c2cc(Cl)cc(Cl)c12)c1ccccc1 is higher in “activity change, negative = inhibition” value: -11.8% for the first, 18.3% for the second.

Compared with CCCC[C@@]1(C2CCCC2)Cc2cc(OCC(=O)O)c(Cl)c(Cl)c2C1=O, CCCCS(=N)(=O)CC[C@H](N)C(=O)O (stereo not given in full) is higher in “activity change, negative = inhibition” value: -7.9% for the first, 4.89% for the second.

Compared with CCCCCCCCCCCCCCC[C@H](O)[C@H](N)CO, CCCCCC[C@@H]([C@@H](C)O)n1cnc2c(N)ncnc21 is lower in “activity change, negative = inhibition” value: 34% for the first, 21.3% for the second.

Compared with NC(=O)CNCCC(c1ccccc1)c1ccccc1, O=C(N[C@@H](Cc1ccccc1)C(=O)CCl)OCc1ccccc1 is lower in “activity change, negative = inhibition” value: 21.1% for the first, 18.9% for the second.

Compared with O=c1[nH]c2cc(Cl)ccc2c(O)c1-c1ccc(Oc2ccccc2)cc1, O=C(O)c1ccccc1Nc1cccc(OCc2ccc3ccccc3n2)c1 is lower in “activity change, negative = inhibition” value: 10.9% for the first, -4.72% for the second.

Going from Nc1ncnc2c1ncn2C1CCCO1 (stereo not given) to Nc1ncnc2c1nc(Br)n2C1OC2COP(=O)(O)O[C@@H]2C1O (stereo not given in full), the “activity change, negative = inhibition” value rises from -5.2% to 14.8%.

Going from N[C@H](C(=O)O)c1cc(O)cc(O)c1 to O=C(O)c1cc(=O)cc(C(=O)O)[nH]1, the “activity change, negative = inhibition” value falls from 104% to 22.8%.

Compared with O=C(O)CCC/C=C\C[C@@H]1[C@@H](/C=C/[C@H](O)C2Cc3ccccc3C2)[C@@H](F)C[C@@H]1O, N[C@@H](Cc1c[nH]c2ccccc12)C(=O)O is higher in “activity change, negative = inhibition” value: 0.265% for the first, 3.48% for the second.

Going from NOCC(=O)O to NC/C=C\C(=O)O, the “activity change, negative = inhibition” value falls from 25.1% to 17.7%.

First: CN1CCc2cc(Cl)c(O)cc2[C@@H](c2ccccc2)C1
Second: Oc1cc2c(cc1O)C(c1ccccc1)CNCC2 (stereo not given)
The “activity change, negative = inhibition” value of the first is lower: 23.2% for the first, 32.4% for the second.

Compared with CC#CCOC(=O)c1c(C)nc2sc3c(c2c1N)CCC(O)C3 (stereo not given), COC(=O)C1=C(C)NC(C)=C([N+](=O)[O-])C1c1ccccc1C(F)(F)F (stereo not given) is higher in “activity change, negative = inhibition” value: 0.851% for the first, 16.9% for the second.

First: c1ccc(C2CN3CCSC3=N2)cc1 (stereo not given)
Second: C=CCN1CCc2c(cc(O)c(O)c2Cl)C(c2ccccc2)C1 (stereo not given)
The “activity change, negative = inhibition” value of the first is higher: -1.35% for the first, -3.51% for the second.

Going from c1ccc2c(c1)CC(N1CCN(c3cccc4c3OCCO4)CC1)C2 to Clc1nccc2c1ccc1ccccc12, the “activity change, negative = inhibition” value rises from 7.41% to 9.69%.

First: NCC(O)(CS(=O)(=O)O)c1ccc(Cl)cc1 (stereo not given)
Second: NCCNS(=O)(=O)c1cccc2c(Cl)cccc12
The “activity change, negative = inhibition” value of the first is lower: 1.08% for the first, 34.2% for the second.

Compared with COc1cc(C(O)CO)ccc1O (stereo not given), CC[N+](CC)(CC)CC(=O)Nc1c(C)cccc1C is lower in “activity change, negative = inhibition” value: 54.8% for the first, 18.3% for the second.

Going from O=[N+]([O-])c1cccc2c(Br)[nH]nc12 to O=C1Nc2ccc(I)cc2/C1=C/c1cc(Br)c(O)c(Br)c1, the “activity change, negative = inhibition” value rises from 9.8% to 194%.

Going from CSc1nc(N)c2ncn([C@@H]3O[C@H](COP(=O)(O)OP(=O)(O)O)C(O)[C@H]3O)c2n1 (stereo not given in full) to CNc1ncnc2c1ncn2[C@H]1C[C@H](OP(=O)(O)O)[C@@H](COP(=O)(O)O)O1, the “activity change, negative = inhibition” value rises from 14.8% to 60.2%.

Compared with Brc1c(Br)c(Br)c2[nH]cnc2c1Br, Nc1nc2[nH]c(=O)cnc2c(=O)[nH]1 is lower in “activity change, negative = inhibition” value: 9.85% for the first, 6.5% for the second.

Compared with Cc1ccccc1/C=C/C1=NCCN1, C=C1C[C@@]23CC[C@H]4[C@@](C)(CCC[C@@]4(C)C(=O)O)[C@@H]2CC[C@]1(O)C3 is lower in “activity change, negative = inhibition” value: 20.2% for the first, 17.4% for the second.

Source: PubChem BioAssay (NCATS)
